# Rows were chosen to be rich in hits. Some 28% of all compounds tested hit in one or more screens of this group.
# Plk1 PBD FP: Plk1 polo box domain binding inhibitors, primary screen, biochemical, fluorescence polarization. AID 693, 2007. Serine/threonine-protein kinase PLK1 (Homo sapiens), P53350. inhibition, %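 (tested at about 20 µM)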. 0.13% of 97,000 active. Plk1 PBD phosphopeptide binding; in the data active = inhibition above about 34%, passing the limit was not always enough
# CYP2C9 act: human CYP2C9 activators, primary screen, biochemical, luminescence. Cytochrome P450 2C9 (Homo sapiens), P11712. AID 1024, 2008. 1.4% of 96,000 active. activation factor at 5 µM. recombinant CYP2C9, luciferin-H conversion; hits give high values; factor 1 = untreated enzyme, 0 = blocked;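 active = activation factor of 2 or more for CYP2C9 at a 5 µM dose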;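 note: 0 = sulfaphenazole-blocked wells and 1 = vehicle-only wells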
# CYP2C9 inhib: blockers of cytochrome P450 2C9 activity – biochemical, luminescence, ADME assay, primary screen | P11712 | inhibition, % at 5 µM | 20% of 96,000 active | AID 777, 2007 | CYP2C9 Supersomes, luciferin-H conversion;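 active = blocking of liver enzyme CYP2C9 beyond about 50% at 5 µM, limit read from the data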
# PLK1 inh: human PLK1 kinase inhibitors, primary screen, biochemical, TR-FRET; Serine/threonine-protein kinase PLK1 (Homo sapiens), P53350; recombinant PLK1 kinase, TR-FRET peptide phosphorylation; inhibition, % at 10 µM; 0.53% of 97,000 active;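 active = inhibition of 50% or more in the single-concentration screen; inactive = inhibition below 50%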;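 note: 0% = DMSO max control and 100% = H-89 dihydrochloride min control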
# CYP2C19 inh: blockers of cytochrome P450 2C19 activity – biochemical, luminescence, ADME assay, primary screen; AID 778, 2007; CYP2C19 Supersomes, luciferin-H EGE luminescence, 30 min; 21% of 96,000 active; inhibition, % at 5 µM; P33261;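 active = CYP2C19 inhibition above a set limit at 5 µM in the primary screen, cut at about 50% in these data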;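 note: plate controls were negative control wells for no effect and 2.5 mM tranylcypromine positive control for full effect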
# Target sequence (P33261 whole entry, looked up): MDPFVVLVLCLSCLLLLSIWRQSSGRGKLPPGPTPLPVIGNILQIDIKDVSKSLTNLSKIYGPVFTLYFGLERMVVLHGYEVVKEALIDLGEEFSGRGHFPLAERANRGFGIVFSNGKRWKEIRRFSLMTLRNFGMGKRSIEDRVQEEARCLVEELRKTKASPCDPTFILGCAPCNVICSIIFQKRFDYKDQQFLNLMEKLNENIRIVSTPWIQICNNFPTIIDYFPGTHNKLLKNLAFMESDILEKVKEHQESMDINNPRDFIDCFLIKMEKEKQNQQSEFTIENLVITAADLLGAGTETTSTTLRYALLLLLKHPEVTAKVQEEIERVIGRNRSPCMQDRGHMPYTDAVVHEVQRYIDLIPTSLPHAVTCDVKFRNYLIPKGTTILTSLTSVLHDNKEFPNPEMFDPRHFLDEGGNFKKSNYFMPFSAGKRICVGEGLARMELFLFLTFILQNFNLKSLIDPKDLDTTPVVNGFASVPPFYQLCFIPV
# CYP2C19 act: human CYP2C19 activators, primary screen, biochemical, luminescence. Cytochrome P450 2C19 (Homo sapiens), P33261. recombinant CYP2C19, luciferin-H EGE luminescence; hits give high values; 0 = fully inhibited enzyme, 1 = untreated enzyme. activation factor at 5 µM. 96,000 tested, under 10 active;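 active = activation factor of at least 2 at 5 µM in the primary screen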;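 note: 0 = wells with 2.5 mM tranylcypromine and 1 = vehicle-only wells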
# Numbers without * were called inactive; . = no result shown.
SMILES,Plk1 PBD FP,CYP2C9 act,CYP2C9 inhib,PLK1 inh,CYP2C19 inh,CYP2C19 act
O=C(CN1C2CCC1CC(NC(=O)Nc1ccccc1)C2)NCc1ccco1 (stereo not drawn),-20,0.7,26,-1,38,0.6
c1cc(-c2nnc(-c3ccncc3)o2)ccn1,-5,0.9,12,9,66*,0.3
COc1ccc(Br)cc1C1CC(=O)N2CN(Cc3ccccc3)CSC2=C1C#N (stereo not drawn),-13,0.1,94*,-4,70*,0.3
COc1ccc(CCNC(=O)c2cc(-c3ccc(C)cc3O)n[nH]2)cc1OC,4,0.9,13,-7,4,1
COc1ccccc1CC(=O)Nc1ccccc1C(=O)O,7,0.6,44,-3,1,1
Cc1cc2ccccc2n1CCNC(=O)c1ccc(S(=O)(=O)N2CCOCC2)cc1,.,0.7,32,.,12,0.9
Cc1ccc2c(c1)nnn2C1CCN(S(=O)(=O)c2ccc(C(=O)N3CC(C)CC(C)C3)cc2)CC1 (stereo not drawn),.,0.1,88*,.,98*,0
Cc1nc(NCCCn2ccnc2)c2oc3ccccc3c2n1,-3,0,96*,-16,85*,0.2
O=C(NNC(=O)C(c1ccccc1)c1ccccc1)c1cccs1,19,0.1,91*,-7,56*,0.4
COc1ccc(C2C(=O)N(CCc3ccccc3)CC(=O)N2C2CCCCC2)cc1 (stereo not drawn),-39,0.7,30,0,14,0.9
C=CCn1c(SCC(=O)Nc2ccccc2OC)nnc1-c1ccco1,1,0.9,10,-9,54*,0.5
CCc1ccc(-c2nc(CS(=O)CC(=O)NCc3cccnc3)c(C)o2)cc1 (stereo not drawn),.,0.3,70*,.,15,0.8
COc1ccc(/C=N/NC(=O)c2csc(-n3nc(C)cc3C(F)(F)F)n2)cc1,23,0.7,32,-3,23,0.8
CCOc1ccc(C2Nc3cccc4cccc(c34)N2)cc1OC,6,.,.,6,.,.
O=C(c1ccc(-c2nnc(Nc3ccccc3)c3ccccc23)cc1)N1C[C@H]2C[C@H](C1)c1cccc(=O)n1C2,7,0.7,34,-12,9,0.9
O=C(CSc1nc2ccccc2s1)N1CCCCC1,-10,0.8,21,0,84*,0.2
COc1ccc(CCNc2c([N+](=O)[O-])c(=O)oc3ccccc23)cc1OC,-35,0.6,44,-11,59*,0.4
COc1ccccc1N1CCN(C(=O)c2c(-c3ccccc3)noc2C)CC1,8,0.7,28,-7,55*,0.4
Cc1cc(C(=O)COC(=O)C2=COCCO2)c(C)n1-c1ccc2c(c1)OCO2,-15,0.1,85*,-16,92*,0.1
CNC(=S)NNC(=O)COc1cccc(C)c1C,5,.,.,-16,.,.
CCOC(=O)c1[nH]c2cc(OC)c(OC)cc2c1N,-12,0.8,18,-10,72*,0.3
CCOC(=O)c1c(C)n(-c2ccc(C)cc2)c2c(C(C(C)=O)C(=O)O)c(Br)c(O)c(O)c12 (stereo not drawn),5,1,-2,-15,-4,1
O=C(OCc1ccc(Cl)cc1Cl)c1cccnc1Cl,12,1,-1,-3,74*,0.3
Cc1ccc(-c2cc(C(=O)OCC(=O)Nc3cc(C)on3)c3ccccc3n2)c(C)c1,-15,0.2,79*,-6,25,0.7
Cc1cc(=O)oc(C)c1C(=O)N1CCN(c2ccc(F)cc2)CC1,-5,1,1,-30,17,0.8
SMILES,Plk1 PBD FP,CYP2C9 act,CYP2C9 inhib,PLK1 inh,CYP2C19 inh,CYP2C19 act
COc1cccc(Cn2nnc(C(=O)Nc3cc(C)ccc3OC)c2N)c1,-19,1.3,-26,-6,14,0.9
CCOC(=O)C1CCN(C(=O)CN(c2ccc3c(c2)OCCO3)S(C)(=O)=O)CC1,9,1,-3,-1,0,1
Cc1ccc(C(=O)SC2=NCCS2)cc1,9,.,.,-12,.,.
COc1ccc(OC)c(Nc2nc(-c3sc(NC(=O)c4ccccc4)nc3C)cs2)c1,-7,0.9,14,-3,-6,1.1
Cc1ccc(CNC(=O)CCc2nc(-c3cccs3)no2)cc1,-7,0.3,68*,4,70*,0.3
Cc1ccc(-c2nnc(N(C)C(=O)c3cccnc3)s2)cc1,-15,0.1,86*,-5,67*,0.3
COc1cccc(C(=O)Nc2ccc(S(=O)(=O)NCc3ccco3)cc2)c1,.,0.9,6,.,-7,1.1
Cc1cccc2cc3c(NC(=O)CC(C)C)nn(C)c3nc12,10,1.2,-19,-4,-1,1
CCCCNC(=O)c1onc(CSc2cccc(OCC)c2)c1C(=O)O,28,0.1,92*,-8,28,0.7
COc1ccc(CC(=O)NCCN2CCCC2)cc1,8,0.9,5,-5,2,1
CCCCn1nnnc1NCc1cc(OC)c(OC)cc1OC,-6,0.7,32,-13,61*,0.4
COC(=O)C1=C(C(=O)c2ccc(C)cc2)C(c2ccc(O)c(OC)c2)n2nnnc2N1 (stereo not drawn),-3,0.3,69*,-45,6,0.9
COc1cccc(/C=N/NC(=O)c2ccc(-c3ccccc3)cc2)c1O,-13,1,4,-29,-4,1
O=C(CN(Cc1ccccc1)S(=O)(=O)c1ccccc1)N/N=C/c1ccc2c(c1)OCO2,5,0.3,74*,-7,53*,0.5
CCOC(=O)C1=C(CC)Nc2ccccc2N=C1NC(=O)Cn1cnc2ccccc2c1=O,10,0.9,14,-7,1,1
CC1CC1C(=O)OCC(=O)NC(=O)NCc1ccco1 (stereo not drawn),3,0.9,5,-4,14,0.9
CCOC(=O)Cn1nnc(-c2ccccc2)n1,-6,.,.,-10,.,.
Cc1cccnc1NC(=O)CCCN1C(=O)c2ccccc2C1=O,-5,2.1*,-110,-5,7,0.9
COc1ccc(-c2cn3nc4c(nc3n2)CCCC4)cc1,-5,1.1,-8,14,42,0.6
COc1ccc(C)cc1S(=O)(=O)N(C)CC(=O)Nc1ccc2c(c1)OCCO2,-1,0.2,83*,-14,39,0.6
